Experimental data taken from PubChem BioAssay (NCI).
The panel holds about 79,000 compounds, 15% with a hit somewhere; the sample as a whole holds those more often. Activity calls are given as the source filed them. No stated cut-off is given here; in the data, active means growth inhibition above about 70%; inactive means the rest.

Legend:
[1] = NCI Yeast Anticancer Drug Screen. Data for the rad52 strain (AID 147);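 further: 0% = growth of vehicle-treated control cultures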; settings: S. cerevisiae rad52 mutant growth inhibition, active compounds read high
How it was run: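 The repair-mutant yeast strain was incubated with compounds, then growth was read and inhibition derived relative to vehicle.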

[2] = NCI Yeast Anticancer Drug Screen. Data for the wt1 strain (AID 149);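 further: 0% = growth of vehicle-treated wt1 cultures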; settings: S. cerevisiae wt1 strain (SPY 50644) growth inhibition, active compounds read high
How it was run: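 The wt1 strain was treated with compounds, and growth was compared with vehicle-treated cultures to give inhibition.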

[3] = NCI Yeast Anticancer Drug Screen. Data for the rad50EPP+ strain (AID 151);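 further: 0% = growth of vehicle-treated control cultures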; settings: S. cerevisiae rad50 mutant strain, active compounds read high
How it was run: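 Vehicle-normalised growth inhibition; rad50EPP+ yeast strain, altered in DNA damage repair, compound-treated.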

[4] = NCI Yeast Anticancer Drug Screen. Data for the mgt1 strain (AID 153); settings: S. cerevisiae mgt1 mutant growth inhibition, active compounds read high
How it was run: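 Vehicle-normalized growth inhibition is determined in mgt1 yeast, a strain selected for a defined alteration in DNA repair or cell cycle control.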

[5] = NCI Yeast Anticancer Drug Screen. Data for the rad50 strain (AID 155);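 further: 0% = growth of vehicle-only cultures of the same strain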; settings: S. cerevisiae rad50 strain growth inhibition, active compounds read high
How it was run: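 Cells are treated with compound, grown, and their growth is then scored against vehicle-only cultures of the same repair-deficient yeast strain.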

[6] = NCI Yeast Anticancer Drug Screen. Data for the mec2-1 strain (AID 157); settings: S. cerevisiae mec2-1 strain, active compounds read high
How it was run: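 Mutant yeast (mec2-1) grown with compound; growth inhibition relative to vehicle control reported.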

[7] = NCI Yeast Anticancer Drug Screen. Data for the rad14 strain (AID 159);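 further: 0% = growth of vehicle-treated control cultures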; settings: S. cerevisiae rad14 strain growth inhibition, active compounds read high
How it was run: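 Readout: yeast growth inhibition, referenced to vehicle-only cultures. Strain bears a defined alteration in DNA damage repair.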

[8] = NCI Yeast Anticancer Drug Screen. Data for the sgs1 mgt1 strain (AID 161);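 further: 0% = growth of cultures given vehicle only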; settings: S. cerevisiae sgs1 mgt1 strain, active compounds read high
How it was run: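 Compounds are added to genetically altered yeast, and growth is compared with cultures given vehicle alone to give percent inhibition.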

[9] = NCI Yeast Anticancer Drug Screen. Data for the CLN2oe strain (AID 163);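 further: 0% = growth of vehicle-only control cultures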; settings: S. cerevisiae CLN2oe strain, active compounds read high
How it was run: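 Compounds are applied to yeast harbouring a defined cell-cycle control change; reduced growth compared with vehicle-treated controls gives the value.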

[10] = NCI Yeast Anticancer Drug Screen. Data for the cln2 rad14 strain (AID 165);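 further: 0% = growth equal to vehicle treated cultures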; settings: S. cerevisiae cln2 rad14 strain, active compounds read high
How it was run: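 Readout is yeast growth inhibition versus vehicle-treated controls, using a strain with cln2 and rad14 alterations exposed to compound.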

[11] = NCI Yeast Anticancer Drug Screen. Data for the bub3 strain (AID 167); settings: S. cerevisiae bub3 mutant strain, active compounds read high
How it was run: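 Part of a panel of yeast mutants defective in DNA damage repair or cell cycle regulation. Each strain is grown with compound, and inhibition is calculated relative to solvent-treated cultures.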

[12] = NCI Yeast Anticancer Drug Screen. Data for the wt2 strain (AID 169);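 further: 0% = growth of vehicle-treated yeast cultures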; settings: S. cerevisiae wt2 strain growth inhibition, active compounds read high
How it was run: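 Against vehicle-treated controls, the growth of yeast exposed to each compound was compared, and the inhibition was recorded.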

[13] = NCI Yeast Anticancer Drug Screen. Data for the mlh1 strain (AID 171);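 further: 0% = growth of vehicle-treated control cultures of the same strain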; settings: S. cerevisiae mlh1 strain growth inhibition, active compounds read high
How it was run: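 Measured: yeast growth. Reference: vehicle-treated controls. Organism: strain with a defined alteration affecting DNA damage repair or cell cycle control, treated with compound.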

[14] = NCI Yeast Anticancer Drug Screen. Data for the sgs1 strain (AID 173);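 further: 0% = growth of vehicle-only control cultures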; settings: S. cerevisiae sgs1 mutant, active compounds read high
How it was run: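 Each compound was added to cultures of the altered yeast strain. Growth was recorded, and inhibition was derived by comparison with vehicle controls.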

[15] = NCI Yeast Anticancer Drug Screen. Data for the mlh1 rad18 strain (AID 175); settings: S. cerevisiae mlh1 rad18 strain growth inhibition, active compounds read high
How it was run: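 Genetically defined yeast (DNA repair-deficient) exposed to compounds; growth inhibition determined relative to vehicle.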

[16] = NCI Yeast Anticancer Drug Screen. Data for the rad18 strain (AID 177); settings: S. cerevisiae rad18 mutant growth inhibition, active compounds read high
How it was run: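 Vehicle-treated cultures served as the baseline for scoring compound-induced growth inhibition in DNA-repair-mutant yeast.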

[17] = at 5.0 µM (retest, dose inferred, filed as 0.5)
[18] = at 50.0 µM (retest, dose inferred, filed as 5.0)

Measured: growth inhibition

COc1ccc(N)c2c1C(=O)c1ccccc1C2=O
inactive: [1]; at 1.2 µM 6% | [1]; at 3.7 µM 11% | [1]; at 11.0 µM 46% | [2]; at 1.2 µM 0% | [2]; at 3.7 µM 11% | [2]; at 11.0 µM 14% | [2]; at 33.0 µM 47% | [3]; at 1.2 µM 9% | [3]; at 3.7 µM 26% | [3]; at 11.0 µM 59% | [4]; at 1.2 µM 3% | [4]; at 3.7 µM -3% | [4]; at 11.0 µM 8% | [4]; at 33.0 µM 39% | [5]; at 1.2 µM 7% | [5]; at 3.7 µM 8% | [5]; [17] 30% | [5]; at 11.0 µM 35% | [5]; [18] 39% | [5]; at 50.0 µM 60.2% | [6]; at 1.2 µM -9% | [6]; at 3.7 µM 0% | [6]; [17] 47% | [6]; at 11.0 µM 12% | [6]; at 33.0 µM 40% | [6]; [18] 56% | [6]; at 50.0 µM 32.1% | [7]; at 1.2 µM -6% | [7]; at 3.7 µM -23% | [7]; at 11.0 µM 2% | [7]; at 33.0 µM 29% | [8]; [17] -15% | [8]; at 50.0 µM 62.5% | [9]; at 1.2 µM -2% | [9]; at 3.7 µM 6% | [9]; at 11.0 µM 17% | [9]; at 33.0 µM 34% | [10]; [17] 62% | [10]; at 50.0 µM 32.5% | [11]; at 1.2 µM -25% | [11]; at 3.7 µM -24% | [11]; [17] 41% | [11]; at 11.0 µM -32% | [11]; at 33.0 µM 19% | [11]; at 50.0 µM 49% | [12]; at 1.2 µM -11% | [12]; at 3.7 µM -11% | [12]; at 11.0 µM -6% | [12]; at 33.0 µM 42% | [13]; at 1.2 µM -5% | [13]; at 3.7 µM -9% | [13]; at 11.0 µM 1% | [13]; at 33.0 µM 46% | [14]; at 1.2 µM -6% | [14]; at 3.7 µM -6% | [14]; at 11.0 µM 6% | [14]; at 33.0 µM 68% | [15]; [17] 27% | [15]; [18] 40% | [16]; at 1.2 µM -20% | [16]; at 3.7 µM -12% | [16]; at 11.0 µM -10% | [16]; at 33.0 µM 54%
active: [1]; at 33.0 µM 90% | [1]; at 100.0 µM 96% | [2]; at 100.0 µM 94% | [3]; at 33.0 µM 93% | [3]; at 100.0 µM 97% | [4]; at 100.0 µM 93% | [5]; at 33.0 µM 89% | [5]; at 100.0 µM 96% | [6]; at 100.0 µM 81% | [7]; at 100.0 µM 93% | [8]; [18] 79% | [9]; at 100.0 µM 89% | [10]; [18] 71% | [11]; [18] 72% | [11]; at 100.0 µM 93% | [12]; at 100.0 µM 93% | [13]; at 100.0 µM 94% | [14]; at 100.0 µM 96% | [15]; at 50.0 µM 77.5% | [16]; at 100.0 µM 93%

Cc1ccc(Nc2n[nH]c(=S)s2)cc1
inactive: [1]; at 1.2 µM -2% | [1]; at 3.7 µM 2% | [1]; at 11.0 µM 6% | [2]; at 1.2 µM -21% | [2]; at 3.7 µM -12% | [2]; at 11.0 µM -19% | [2]; at 33.0 µM 35% | [3]; at 1.2 µM -13% | [3]; at 3.7 µM -10% | [3]; at 11.0 µM -11% | [3]; at 33.0 µM 6% | [3]; at 100.0 µM 68% | [4]; at 1.2 µM -6% | [4]; at 3.7 µM -5% | [4]; at 11.0 µM -3% | [4]; at 33.0 µM 65% | [5]; at 1.2 µM 5% | [5]; at 3.7 µM -1% | [5]; [17] 44% | [5]; at 11.0 µM 0% | [6]; at 1.2 µM -13% | [6]; at 3.7 µM -29% | [6]; [17] 39% | [6]; at 11.0 µM -27% | [6]; at 33.0 µM 13% | [6]; [18] 55% | [7]; at 1.2 µM -14% | [7]; at 3.7 µM -28% | [7]; at 11.0 µM -11% | [8]; [17] 1% | [9]; at 1.2 µM 11% | [9]; at 3.7 µM 2% | [9]; at 11.0 µM 3% | [9]; at 33.0 µM 40% | [10]; [17] 60% | [11]; at 1.2 µM 1% | [11]; at 3.7 µM -12% | [11]; [17] 45% | [11]; at 11.0 µM -3% | [11]; at 33.0 µM 53% | [12]; at 1.2 µM -12% | [12]; at 3.7 µM -6% | [12]; at 11.0 µM -17% | [12]; at 33.0 µM 47% | [13]; at 1.2 µM -10% | [13]; at 3.7 µM -34% | [13]; at 11.0 µM -23% | [13]; at 33.0 µM 29% | [14]; at 1.2 µM -34% | [14]; at 3.7 µM -36% | [14]; at 11.0 µM -25% | [14]; at 33.0 µM 41% | [15]; [17] 36% | [15]; [18] 60%
active: [1]; at 33.0 µM 74% | [1]; at 100.0 µM 94% | [2]; at 100.0 µM 92% | [4]; at 100.0 µM 94% | [5]; at 33.0 µM 72% | [5]; [18] 80% | [5]; at 50.0 µM 87% | [5]; at 100.0 µM 93% | [6]; at 50.0 µM 86% | [6]; at 100.0 µM 93% | [7]; at 33.0 µM 81% | [7]; at 100.0 µM 95% | [8]; [18] 91% | [9]; at 100.0 µM 91% | [10]; [18] 94% | [11]; [18] 91% | [11]; at 100.0 µM 93% | [12]; at 100.0 µM 92% | [13]; at 100.0 µM 92% | [14]; at 100.0 µM 88% | [15]; at 50.0 µM 85.7%
